# IP6K1 inhibitor: IP6K1 kinase inhibition; Q92551; IP6K1 kinase, ADP-Glo luminescence, 2 h; hits give low values; activity change, % (series mostly up to about 58 µM); 140,000 tested, 0.81% active; in the data active = activity change below about -25%; note: % is set by controls: 0 for no effect and ±100 for the full control effect
# Target sequence (Q92551 whole entry, looked up): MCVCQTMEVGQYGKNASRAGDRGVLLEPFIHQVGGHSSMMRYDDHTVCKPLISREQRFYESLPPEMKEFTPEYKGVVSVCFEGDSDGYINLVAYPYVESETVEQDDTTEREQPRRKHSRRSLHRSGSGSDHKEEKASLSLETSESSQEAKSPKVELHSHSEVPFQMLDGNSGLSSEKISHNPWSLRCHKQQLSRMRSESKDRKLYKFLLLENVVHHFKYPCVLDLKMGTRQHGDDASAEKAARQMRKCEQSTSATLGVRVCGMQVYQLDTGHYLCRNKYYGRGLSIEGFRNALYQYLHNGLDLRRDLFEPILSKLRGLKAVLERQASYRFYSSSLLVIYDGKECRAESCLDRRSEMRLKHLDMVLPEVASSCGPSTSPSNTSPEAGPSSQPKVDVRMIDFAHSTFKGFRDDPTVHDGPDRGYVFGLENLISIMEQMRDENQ
#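 ADP-Glo luminescence measures ADP made by human IP6K1 during a 2 h RT reaction with ATP/IP6 (mix at 1.3 mM/130 uM); top library doses 57.5 and 19.1 uM final.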
# KDM5B inh: blocks human KDM5B histone demethylase activity | KDM5B demethylase, FDH-coupled NADH fluorescence (FDH is formaldehyde dehydrogenase) | Potency, µM (doses to about 57.7 µM), usual class: inhibitors | 220,000 tested, 2.6% active | AID 1347165; active = well fitted inhibition curve with a large enough effect; inconclusive = small, poorly fitted or top-dose-only effect; inactive = no such curve, though single readings can be large or run the other way; note: potency is the fitted concentration of half-maximal effect; 0% is about no effect; nearly all actives have a fitted effect of over 70% in size
#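 Coupled FDH/NAD⁺ fluorescence readout. KDM5BΔAP 200 nM final; compound titration, 10 min RT preincubation; substrate mix 12.5 µM H3K4me3, 25 µM 2-OG, 50 µM Fe(II), 100 µM ascorbate, 0.25 mM NAD⁺, 0.25 U/mL FDH; ΔRFU over 30 min.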
# The depositor's hits bear a star; i = inactive; ? = inconclusive; . = no result shown; ! = a repeat was not active. Shown are actives, neighbours in structure and some others; about 2.8% of the full set was active somewhere.
SMILES,IP6K1 inhibitor,KDM5B inh
COc1ccc(Nc2c(-c3cccc(O)c3)nc3cnccn23)cc1,-7,i
O=C(NCc1ccc2c(c1)OCO2)c1nc(-c2ccc(F)cc2)c2ccccn12,19,?
COc1ccc(C(=O)NCc2nnc3ccc(-c4ccc(F)cc4)nn23)c(OC)c1,15,?
OC(CNc1nccc(-c2cccnc2)n1)COc1ccc(Cl)cc1 (stereo not drawn),-5,?
CCc1noc(-c2ccc(NCc3ccccc3)c([N+](=O)[O-])c2)n1,20,?
CCCN(C)C(=O)CC1COCCN1C(=O)Nc1cccc(SC)c1 (stereo not drawn),-2,i
COc1ccc(CCC(=O)N2CCC(Cc3nc(C4CC4)n[nH]3)CC2)cc1,-7,20µM*
CCC(C(=O)N1CCc2cn(CCOC)c3cccc(c23)C1)c1ccccc1 (stereo not drawn),-9,?
Cc1ccc(NC(=O)CSc2ncc(S(=O)(=O)c3ccc(C(C)C)cc3)c(=O)[nH]2)cc1C,-12,?
O=C(NCCc1ccc(Cl)cc1)c1nc2sccn2c1-c1ccccc1,5,.
CCOC(=O)c1cc(NC(C)=O)cc(C(=O)OCC)c1,.,i
COCCN(CC1CC1)C(=O)c1ccc2nc(-c3ccc(F)cc3)cn2c1,17,25µM*
Cc1ccc(NC(=O)c2cnc3ccccc3n2)c(C)c1,.,i
CC(C)Cc1cc(C(=O)N[C@H](C2CCNCC2)C2CC(O)C2)nc(N)n1 (stereo partly drawn),14,22µM*
CCOc1nccnc1NC1CCN(C(=O)c2ccnn2CC)CC1,-2,28µM*
COC(=O)c1c(NC(C)=O)c2cc(NC(C)CC(C)(C)O)cnc2n1CCC(C)C (stereo not drawn),0,20µM*
O=C(Cc1cccc(Cl)c1)N[C@@H]1CN(c2ncccn2)C[C@H]1CO,9,?
CCOc1ccc(Cn2c(CNS(=O)(=O)c3ccc(CC)cc3)nc3cccnc32)cc1,-22,?
O=C(Nc1ccc(Oc2ccccc2)cc1)O[C@@H]1CO[C@H]2[C@@H]1OC[C@@H]2NS(=O)(=O)c1ccc2ccccc2c1,9,22µM*
Cc1cc(Cl)ccc1-c1ccccc1C=O,-5,i
O=C1CCCN1CC1CCN(C(=O)c2ccc(N3CC[C@H](O)C3)nc2)CC1,44,?
CCOC(=O)C1CCCN(Cc2cn3c(-c4ccc(Br)cc4)nnc3s2)C1 (stereo not drawn),-9,i
O=C(c1ccc(-c2cccc(F)c2)nc1)N1CCCC(c2ccccc2)CC1 (stereo not drawn),2,i
Cc1noc(C)c1CC(=O)N[C@@H]1CN(c2ccccn2)C[C@H]1CN(C)C,3,32µM*
Cn1nccc1-c1cccc(CCOc2cnc3c(ccn3CC(=O)O)c2)c1,-3,?
SMILES,IP6K1 inhibitor,KDM5B inh
O=C1CC(c2noc(-c3ccc4c(c3)OCO4)n2)CN1c1ccc(F)c(Cl)c1 (stereo not drawn),2,?
CN(C)C(=O)N1CCCC(C(=O)N2CCC(N3CCOC3=O)CC2)C1 (stereo not drawn),18,.
Cc1cccc(CN2CCCC3(CCN(c4cc(C)c5ccccc5n4)C3)C2=O)c1 (stereo not drawn),15,28µM*
O=C(NCc1ccccn1)C1CCN(Cc2cc3n(n2)CCCNC3)CC1,-4,i
COc1cc(O)ccc1CN1CCn2nnc(CCC(=O)N3CCCC3)c2C1,-6,14µM*
COc1cccc(CN2CCNc3cc(-c4ccnc(C)c4)ncc3C2)c1,-20,?
CC(C)c1cccc(NC(=O)c2ccc(Cn3ccn4nc5c(c4c3=O)CCCC5)cc2)c1,25,22µM*
CN(C)c1ccc(-c2nnnn2[C@H]2CO[C@H]3[C@@H]2OC[C@@H]3NS(=O)(=O)c2ccc3ccccc3c2)cc1,6,22µM*
O=C(NC1C[C@H]2CC[C@@H](C1)N2C(=O)C1CCCC1)c1ccncc1 (stereo partly drawn),15,i
C=CCNC(=O)c1ccc(C(=O)NC(Cc2ccccc2)C(=O)O)cc1C(=O)O (stereo not drawn),.,i
CC1(C(=O)Nc2ccc(C(N)=O)cc2)CCCc2cnc(Nc3ccccc3)nc21 (stereo not drawn),0,i
COC(=O)COc1ccc(-c2nnc(Nc3ccc(OC)cc3)c3ccccc23)cc1,.,i
CN(C)c1ccc(-c2nnnn2[C@H]2CO[C@H]3[C@@H]2OC[C@H]3O)cc1,10,i
COc1cccc(-c2ncc3c(n2)OCCN(c2cccc(C(F)(F)F)c2)C3=O)c1,-12,i
COc1cc2c(cc1OC)C(C[C@H]1CN(C(=O)Cc3cccs3)CC[C@H]1CC(=O)O)=NCC2,7,28µM*
COc1ccccc1-c1cc(C(=O)NCc2cccnc2)nn2cccc12,-9,i
O=C(c1cnccn1)N1CCC(Nc2cccnc2)C1 (stereo not drawn),8,?
CCc1cc2c(cc3c(=O)n(CCCC(=O)NCc4cccc(Br)c4)ncn32)s1,-16,i
COc1ccccc1C(=O)N1CCCN(CCn2nc3n(c2=O)CCCC3)CC1,21,.
COC[C@@H]1CN(C(=O)c2ccc(OC)nc2)C[C@H]1c1ccncc1,-11,i
COc1ccc(C(=O)N2CCC3(C2)C(=NC2CCCC2)NC(=O)N3c2cc(F)cc(F)c2)cc1 (stereo not drawn),6,i
O=C(c1ccccc1Cl)N1CCc2c(nc3cc(-c4ccccc4)[nH]n3c2=O)C1,14,35µM*
Cc1nc(CN2CC3(CCN(C)C3)c3cc(C(=O)NCC4CC4)ccc32)cs1 (stereo not drawn),10,28µM*
Cc1noc(C)c1S(=O)(=O)N1CCc2nc3cc(-c4ccccc4)[nH]n3c(=O)c2C1,6,28µM*
COCCn1cnnc1CCNC(=O)c1oc2cc(OC)ccc2c1C,11,28µM*
SMILES,IP6K1 inhibitor,KDM5B inh
Cc1ccc(-c2ccc3nnc(CNC(=O)c4ccc(Cl)s4)n3n2)cc1,5,?
Cc1ccc(Nc2ccnc(N3CCN(C(=O)c4ccccc4Cl)CC3)n2)cc1,-7,.
Cc1ccccc1C(=O)NC1CCN(c2nc3ncccc3o2)CC1,-16,32µM*
COc1ccc(-c2noc([C@@H](C)NC(=O)c3nc4ccccc4[nH]3)c2C(=O)O)cc1,1,28µM*
CCc1cccc2c(C(CC(=O)NCc3ccco3)c3ccc(OC)c(OC)c3)c[nH]c12 (stereo not drawn),-14,?
Cc1ccc(-c2noc([C@@H]3Cc4nc[nH]c4CN3Cc3ccc(F)cc3)n2)cc1,-2,i
c1ccc(-c2nc3ccncc3[nH]2)cc1,0,?
O=C(NCc1cccnc1)c1ccc2nccn2c1,5,112µM*!
COc1ccccc1-c1cc2c(ccn2C)c(C(=O)NCCc2cnc[nH]2)n1,1,40µM*
CCc1noc(-c2cccn3c(CNC(=O)C4CC4)nnc23)n1,-2,25µM*
CC(C)CNC(=O)Cc1c[nH]c2ncc(-c3cnn(C)c3)cc12,-14,40µM*
O=C(c1ccc(-c2ccc(N3CCCCCC3)nc2)cc1)N1CCCC1,2,25µM*
CCCN1CCCC2(CCN(c3cc(C)c4cccc(OC)c4n3)C2)C1=O (stereo not drawn),-10,28µM*
O=C(NCc1nnc2cc(-c3nc(C4CC4)no3)ccn12)c1ccccc1F,11,8.9µM*
